Measurements: PubChem BioAssay (NCATS)
Records with an inconclusive call do not appear. A call without a number means that no potency is given here. Calls of active or inactive are those of the source. Calls come from the whole dose curve; as a rule, active = well fitted curve in the direction sought with a large enough effect; inconclusive = small, poorly fitted or top-dose-only effect, or another doubt; inactive = no such curve, though single readings can be large; an effect the other way counts as inactive or inconclusive.

How the values were obtained:
[1] = biological target: Calcium and integrin-binding protein 1 (Homo sapiens) (UniProt Q99828); test: Primary qHTS for Identification of Calcium Integrin Binding Protein 1 (CIB1) Competitor (AID 1508620);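 note: GST tagged CIB1 binding a fluorescein labelled alphaIIb integrin peptide tracer; top concentration of the series differs between compounds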
How it was run: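 CIB1-GST (1 uM final) and compound incubated 15 min at room temperature before adding FITC-alphaIIb peptide tracer (100 nM final). Competition for binding read by fluorescence polarization (ex 480, em 540) after another 15 min at room temperature.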

[2] = biological target: Calcium and integrin-binding protein 1 (Homo sapiens) (UniProt Q99828); test: Validation qHTS for Identification of Calcium Integrin Binding protein 1 (CIB1) Competitor (AID 1508618)
How it was run: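 Fluorescence polarization with 1 uM CIB1-GST and 100 nM FITC-alphaIIb peptide in HEPES pH 7.4, NaCl, 5 mM CaCl2, Tween20. Compounds at up to 114 uM final, preincubated with protein 15 min; read after 15 min more at RT.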

Chain of Calcium and integrin-binding protein 1 (Homo sapiens) (Q99828 whole entry, looked up): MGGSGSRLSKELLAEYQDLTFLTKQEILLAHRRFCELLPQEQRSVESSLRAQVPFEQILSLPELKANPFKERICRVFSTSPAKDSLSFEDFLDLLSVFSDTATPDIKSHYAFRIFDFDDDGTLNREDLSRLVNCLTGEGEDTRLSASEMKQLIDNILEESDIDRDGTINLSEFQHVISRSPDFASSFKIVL

Structure (SMILES)	Potency [1]	Potency [2]
COC(=O)C1(C)CCC(O)C2(C)c3c(O)cc(C(C)C)cc3C(O)C(OC(C)=O)C12 (stereo unspecified)	inactive	–
C/C=C(\C)C(=O)OC1CC2C(CC=C3CC(OC4CC(OC)C(OC5CC(OC)C(OC6OC(C)C(OC7OC(CO)C(O)C(O)C7O)C(OC)C6O)C(C)O5)C(C)O4)CCC32C)C2(O)CCC(C(C)=O)C12C (stereo unspecified)	inactive	–
C=C[C@H]1CN2CC[C@H]1C[C@@H]2[C@@H](O)c1ccnc2ccccc12	inactive	–
CC(C)(C)OC(=O)NC1[C@H]2CNC[C@@H]12 (stereo partly specified)	–	inactive
COC1CC(OC2CCC3(C)C(=CCC4C3CCC3(C)C(C(C)OC5OC(COC6OC(CO)C(O)C(O)C6O)C(O)C(O)C5O)CCC43O)C2)OC(C)C1OC1OC(C)C(O)C(OC)C1O (stereo unspecified)	inactive	–
CC(C)=C1CC[C@]23CO[C@H](C2)[C@@](O)(C(=O)O)CCC13 (stereo partly specified)	inactive	–
